# Screen size: about 88,000 compounds; about 260 (0.3%) were called active.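 How the source made its calls: active means compounds that reduce the energy-transfer binding signal between the protein and its labelled peptide by more than half; inactive means the rest.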 The full list was thinned out, with actives kept by preference.
# Target: Mothers against decapentaplegic homolog 3 (Homo sapiens) (UniProt P84022)
# Test: Smad3/FoxH1 peptide binding inhibitors, primary screen, biochemical, TR-FRET (AID 630);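 further: 0% = Smad3 plus labelled peptide maximal FRET and 100% = peptide-only background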
# Settings: TR-FRET Smad3/Dy647-FoxH1 peptide binding, europium anti-His; at 25 µM; stronger effect = higher value
# Chain of Mothers against decapentaplegic homolog 3 (Homo sapiens) (P84022 whole entry, looked up): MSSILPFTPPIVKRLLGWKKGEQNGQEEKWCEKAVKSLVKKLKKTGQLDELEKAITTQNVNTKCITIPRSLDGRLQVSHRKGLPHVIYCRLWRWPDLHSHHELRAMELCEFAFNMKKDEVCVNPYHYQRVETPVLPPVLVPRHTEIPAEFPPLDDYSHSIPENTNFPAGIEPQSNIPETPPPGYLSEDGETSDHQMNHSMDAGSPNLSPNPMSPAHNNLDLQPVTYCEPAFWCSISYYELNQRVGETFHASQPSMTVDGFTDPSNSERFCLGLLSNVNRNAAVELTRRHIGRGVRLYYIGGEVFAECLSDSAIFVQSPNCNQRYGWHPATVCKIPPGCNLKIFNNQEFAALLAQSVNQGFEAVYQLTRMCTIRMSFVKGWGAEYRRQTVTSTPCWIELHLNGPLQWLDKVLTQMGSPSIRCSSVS
row,Compound,inhibition
1,CC(C)c1nc2oc3c(N4CCN(C)CC4)ncnc3c2c2c1CCC2,51.1% (active)
2,COc1ccc(S(=O)(=O)N/N=C\c2ccc(OC)c(COc3ccc(C)cc3[N+](=O)[O-])c2)cc1,-3.11% (inactive)
3,CCOc1ccc(CN(Cc2ccco2)S(=O)(=O)c2ccc(-n3cnnn3)c(OC)c2)cc1,-8.78% (inactive)
4,O=C(O)c1ccc(C(=O)O)c2c(C(=O)O)ccc(C(=O)O)c12,-1.5% (inactive)
5,O=C(COc1ccccc1)Nc1nonc1NC(=O)COc1ccccc1,8.67% (inactive)
6,CC(C)Oc1ccc(Oc2ccc(C(F)(F)F)cn2)cc1,0.6% (inactive)
7,CCc1cccc(C)c1N(C(=O)Cn1c(CO)nc2ccccc21)C(C)COC (stereo not given),-3.83% (inactive)
8,C=CCN(C(=O)Cn1ncc2c1-c1cc(C)ccc1OC2)c1ccccc1,-12.8% (inactive)
9,Cc1ccc(-c2nc3ccccc3[nH]2)cc1N,10.8% (inactive)
10,CCOc1cc2[nH]c(=S)n(Cc3ccc(C(=O)NCCOC)cc3)c(=O)c2cc1OCC,-0.98% (inactive)
11,Cn1cnc([N+](=O)[O-])c1Nc1ccccc1O,-0.46% (inactive)
12,O=C(O)c1ccc(C(=O)c2ccccc2C(=O)O)cc1C(=O)O,63.5% (active)
13,CCOCCCNC(=O)C(NC(=O)CNC(=O)c1ccccc1)c1ccc(C)cc1 (stereo not given),-6.68% (inactive)
14,COc1ccc(-c2nc3ccccc3n2CCC(C)C)cc1OC,-3.34% (inactive)
15,COc1ccc(-c2nn(-c3ccccc3)cc2C(=O)Nc2nccs2)cc1OC,-5% (inactive)
16,Cc1ccc(/C=N/NC(=O)Cn2nc(C)c(Br)c2C)o1,21.4% (inactive)
17,O=C(c1ccc(O)cc1)c1ccc(C(=O)O)c(C(=O)O)c1,-7.32% (inactive)
18,C=CCN(N=Nc1cccc([N+](=O)[O-])c1)c1cccc([N+](=O)[O-])c1,5.93% (inactive)
19,CC(=O)C1=C(C)NC(=O)NC1c1cc(Br)ccc1OCC#N (stereo not given),5.31% (inactive)
20,Cc1oc(-c2ccccc2Cl)[n+]([O-])c1C,2.52% (inactive)
21,COc1ccc(S(=O)(=O)N2CCOCC2)c(C)c1C,15.3% (inactive)
22,Cc1ccc(-c2cc(C(=O)NCC3CCCO3)c3ccccc3n2)o1 (stereo not given),0.54% (inactive)
23,CCCCCCOc1ccc(OC(=O)c2cccnc2)cc1,0.33% (inactive)
24,CC(C)Nc1ncnc2c1nnn2Cc1ccccc1,-8.78% (inactive)
25,CC(=NCc1ccco1)c1c(C(F)(F)F)[nH]n(-c2nc3ccccc3s2)c1=O,3.18% (inactive)
26,CC(C)(C)C(=O)c1cnc(Nc2ccccc2)s1,-2.94% (inactive)
27,CCOC(=O)NC(C(F)(F)F)(C(F)(F)F)P(=O)(c1ccccc1)c1ccccc1,6.78% (inactive)
28,Cc1nnc(SCc2nc3ccccc3nc2C)s1,1.94% (inactive)
29,Cc1cc(NC(=O)CS(=O)(=O)c2cn(C)c3ccccc23)no1,-0.74% (inactive)
30,Cc1ccc(C2NC(=S)NC3=C2N2CCC3CC2)cc1 (stereo not given),2.12% (inactive)

# Source: PubChem BioAssay AID630 (Emory University Molecular Libraries Screening Center, 2007)
